Lassa entry inh = Lassa virus entry inhibition. Lassa virus pseudotype entry inhibition, cell reporter. Potency, µM (top dose mostly 37.9 µM), for inactives: top-dose activity change, negative = inhibition, hits mostly inhibitors. 300,000 tested, 1.2% active; calls by dose curve; tested in HEK293 cells; further: potency means the concentration at half of the fitted maximal effect; nearly all actives have a fitted effect of over 50% in size
MARV entry inh = blocks Marburg virus binding to or entry into cells; 300,000 tested, 1.8% active; Marburg virus pseudotyped entry inhibition, cell reporter; Potency, µM (doses to about 37.8 µM), for inactives: top-dose activity change, negative = inhibition, usual class: inhibitors; calls by dose curve; tested in HEK293 cells; further: potency means the concentration at half of the fitted maximal effect
HCMV inh = inhibitors of human cytomegalovirus. 410,000 tested, 4.5% active. AID 1259415. HFF cells, HCMV-luciferase reporter, 72 h; active compounds read low. activity change, negative = inhibition, % at 57.5 µM; in the data active means activity change below about -60%; inconclusive means no clear call, values can overlap the other calls; inactive means above about -39%
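Cell-based, HFFs, 1000 cells/well, 16 h 37C; cpds in DMSO + HCMV-luc, MOI 1 PFU/cell; 72 h 37C; OneGlo luminescence after 5 min RT; norm. to buffer vs Salinomycin 10uM.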
FMDV antiviral = antivirals against foot and mouth disease virus; 410,000 tested, 1.2% active; FMDV antiviral cell-based qHTS; Potency, µM (top dose mostly 57.9 µM), for inactives: at the top dose activity change, negative = inhibition, most hits filed as inhibitors; calls by dose curve; tested in HEK293T cells; further: read-out not given here; potency means the concentration at half of the fitted maximal effect; nearly all actives have a fitted effect of over 45% in size
HCV inhibitor = HCV inhibition | Huh7.5.1 HCVcc-Cre infection, luciferase reporter, 44 h | Potency, µM (titrated, usually from 41.8 µM), without a hit: at the highest dose activity change, negative = inhibition, actives largely listed as inhibitors | 340,000 tested, 3.4% active; active means well fitted inhibition curve with a large enough effect; inconclusive means small, poorly fitted or top-dose-only effect, or another doubt; inactive means no such curve, though single readings can be large or run the other way; further: potency means the concentration at half of the fitted maximal effect
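Infectious HCVcc-Cre (~0.5 moi) was added to cells just after compound, with cells seeded 4 h earlier at 1,000 per well. Luciferase activity after 44 h culture reported infection; substrate was incubated 15 min at room temperature before reading.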
An asterisk follows results filed as active; ? = inconclusive; . = no result given; [ ] = another dose, or the depositor's remark. An excerpt weighted towards active compounds, which were near 7.9% of everything screened. On the % scale 0 is the no-effect control and ±100 the full control effect.

SMILES | Lassa entry inh | MARV entry inh | HCMV inh | FMDV antiviral | HCV inhibitor
COc1ccc(S[C@]2(C(=O)N3CCCC3)CC(=O)N(c3ccc(C#N)cc3)[C@@H]2c2ccc(OC)cc2)cc1 | . | . | -25 | . | .
Cc1ccc(C)n1-c1c(C(=O)NCCC(C)C)sc2ncccc12 | -6%[46.1 µM] | . | 18 | -11% | .
N#Cc1c(C(F)(F)F)cc(-c2cccs2)nc1SCC(=O)Nc1ccc(Cl)cc1 | -16%[46.1 µM] | 4%[46.1 µM] | -92* | ? | .
CCOc1ccccc1Nc1nc2ccccc2[nH]1 | 2% | -4% | -16 | 61% | ?
COc1cccc(Cc2nc3cccnc3n2C2CCN(Cc3ccc(C)s3)CC2)c1 | . | . | . | 2% | .
CC(=O)Nc1ccc(NC(=O)C(C)c2cccc(C(=O)c3ccccc3)c2)cc1 (stereo not given) | -18% | 1% | -4 | -18% | -7%
O=C(c1n[nH]c(=O)c2ccccc12)N1CCN(c2ccccc2)CC1 | 31% | -26%[46.1 µM] | 13 | 1% | 7%
O=C(Nc1ccccc1Cl)NC1(C(=O)NCCCN2CCOCC2)CCCCC1 | -2% | -15%[46.1 µM] | -62* | -9% | 15%
COc1ccc(C(CNC(=S)NCc2ccccc2)N2CCCC2)cc1 (stereo not given) | ? | ? | -36 | 41% | 10%
Cc1ccc2oc(C(=O)NCC(c3ccco3)N3CCCC3)c(C)c2c1 (stereo not given) | . | . | -15 | -13% | 32µM*
COc1ccc(-c2nc3ccccc3c(=O)n2-c2cccnc2)cc1 | 14% | 20% | -77* | -20% | 7%
CC(C)CCNC(=O)c1ccc2c(c1)NC(=O)C(C(C)C)N2 (stereo not given) | -4%[46.1 µM] | 17%[46.1 µM] | 26 | -3% | .
O=C(CN1CCCC(O)C1)N1c2ccccc2Sc2ccc(C(F)(F)F)cc21 (stereo not given) | -21% | -2% | 20 | ? | 0%
Fc1ccccc1Cn1cc(C(=S)N2CCOCC2)c2ccccc21 | . | . | -24 | 34% | -21%
CCNC(=O)C1CCCN(c2nn3cc(-c4ccc(C)cc4)nc3s2)C1 (stereo not given) | 19%[46.1 µM] | . | ? | 20µM* | .
CC(C)c1ccc(N2C(=O)NC(=O)/C(=C\c3cnc(-c4ccccc4)nc3)C2=O)cc1 | 23% | 41% | -88* | -11% | 10%
COC(=O)c1ccc2c(c1)c(-c1ccccc1)c(-c1ccccc1)n2C | . | . | -12 | ? | 7.1µM*
Cc1ccc(CN2C(=O)C(=O)c3cc(Br)cc(C)c32)cc1 | ? | ? | -103* | ? | .
c1ccc2sc(SCc3ccc(-c4nnco4)cc3)nc2c1 | 11µM* | ? | 81 | 1% | ?
O=[As](O)(O)c1ccc(N=Nc2ccc(O)cc2)cc1 | . | . | -80* | 32% | -24%
CCn1c2ccccc2c2cc(/C=N/O)ccc21 | 6% | -30% | -74* | -21% | 11µM*
Cc1ccc(-c2csc3nc4c5ccccc5c(NCCCN(C)C)nn4c(=O)c23)cc1 | . | . | -99* | -30% | 3%
COc1cccc(OC)c1OCc1cc(C2C3CCCC=C3C(C#N)=C(N)C2(C#N)C#N)c(C)cc1C (stereo not given) | 20µM* | ? | -2 | ? | -13%
Cc1cc(C)n(S(=O)(=O)c2ccccc2[N+](=O)[O-])n1 | 1%[46.1 µM] | 0%[46.1 µM] | -60* | -21% | 4%
CCN(CC)CCNC(=O)Cn1ncc2c([nH]c3ccccc32)c1=O | 23%[46.1 µM] | . | 6 | 28% | .
SMILES | Lassa entry inh | MARV entry inh | HCMV inh | FMDV antiviral | HCV inhibitor
CCOc1ccc(NC(=O)C2CCCN(S(=O)(=O)c3c(C)noc3/C=C/N(C)C)C2)cc1 (stereo not given) | 0%[46.1 µM] | ? | 5 | -17% | .
Cc1nc(C)c(-c2ccc(SCC(=O)Nc3cccc(Cl)c3)nn2)s1 | -1%[46.1 µM] | 1%[46.1 µM] | 7 | ? | 10µM*
CC[C@H]1CC2CN3CCc4c([nH]c5cc(OC)ccc45)[C@](C(=O)OC)(C2)[C@H]13 | . | . | . | -21% | 35µM*
O=C(NCc1ccccc1Cl)c1ccc(CSCc2ccccc2Cl)o1 | -24%[46.1 µM] | . | 0 | 6% | .
Nc1ncn([C@@H]2O[C@H](CO)[C@@H](O)[C@H]2O)c(=O)n1 | 4.1µM* | ? | ? | 0% | -19%
CCc1nc2scc(-c3ccc(C)cc3)c2c(=O)n1N | 14% | -3% | -21 | -2% | -23%
CC1=C(C(=O)Nc2cc(C(=O)N3CCN(c4cccc(C)c4C)CC3)ccc2C)SCCO1 | . | . | -37 | -9% | 11µM*
CC(=O)c1cc(C(=O)N2CCCC(CCC(=O)N(C)CCc3ccccn3)C2)cs1 (stereo not given) | 5%[46.1 µM] | 4%[46.1 µM] | -66* | -24% | 6%
COc1ccc(/C=C2\SC(=S)N(CCC(=O)NC3C=CS(=O)(=O)C3)C2=O)cc1 (stereo not given) | . | . | -80* | -3% | ?
Cc1ccc2c(c1)c1nc3ccccc3nc1n2C | . | . | 241 | 36% | 11µM*
Cc1cccc(C)c1NC(=O)NC1(C(=O)NCCN2CCOCC2)CCCCC1 | -1% | 19% | -27 | -11% | 9%
CC(C(=O)NC1C=CS(=O)(=O)C1)N1C(=O)/C(=C/c2cccc(Cl)c2)SC1=S (stereo not given) | . | . | -65* | 2% | 5%
COc1cccc(-c2nc(-c3ccccc3)no2)c1 | 14µM* | ? | 285 | 3% | -6%
COc1ccc(CNC(=O)/C=C\c2ccc3[nH]cc(CCN(C)C)c3c2)cc1 | . | 35µM* | . | 17% | .
Clc1ccc2nc(C3CCN(Cc4ccccc4)CC3)[nH]c2c1 | ? | ? | -27 | -9% | ?
Cc1ccc(NS(=O)(=O)c2ccc(-c3cnc(C4CC4)o3)cc2)cc1N(C)C | ? | . | ? | -29% | .
O=C(O)c1cccc(N2C(=O)c3cc([N+](=O)[O-])cc4cc([N+](=O)[O-])cc(c34)C2=O)c1 | . | . | -18 | 35µM* | ?
Cc1nc(C)c(-c2ccc(SCC(=O)Nc3cccc(F)c3)nn2)s1 | ? | ? | ? | ? | 14µM*
CCC1CCCCN1C(=O)CSc1n[nH]c(-c2ccccc2)n1 (stereo not given) | -15%[46.1 µM] | . | 53 | 15% | .
COC(=O)C(O)(c1ccc(NC(=S)NC(=O)c2ccc(Cl)cc2Cl)c(C)c1)C(F)(F)F (stereo not given) | 5.8µM* | ? | 41 | ? | ?
CC(C)Oc1ccc(CNC(=O)C2CCN(C(=O)N3CC(C)Oc4ccccc43)CC2)cc1 (stereo not given) | ? | . | -12 | ? | .
O=C(NC1=NCCS1)c1ccccc1Cl | ? | ? | 76 | 20% | 4%
CCOc1cc(CNC(=O)C(NS(=O)(=O)c2cccs2)C(C)C)cc(OCC)c1OCC (stereo not given) | 3%[46.1 µM] | . | 3 | 1% | .
CC/C(=N\NC(=S)Nc1ccc(OC)cc1)c1ccc(OC(F)F)cc1 | ? | 7% | 19 | -5% | -8%
COCCCn1c(=O)c2sccc2n2c(CCCC(=O)NC3CCC(C)CC3)nnc12 (stereo not given) | 0%[46.1 µM] | . | ? | -16% | .
CCOC(=O)c1scc(-c2ccc(C)cc2)c1S(=O)(=O)N1CCN(c2ccccc2)CC1 | 7%[46.1 µM] | . | -21 | 10% | .

Assay outcomes: PubChem, National Center for Advancing Translational Sciences (NCATS)
